Here are results for 13 molecules from PubChem BioAssay AID2061304 (National Center for Advancing Translational Sciences (NCATS), 2025).

Records with an inconclusive call do not appear. Values without a mark were called inactive. Activity calls are given as the source filed them. The call rests on the fitted dose curve; in most records, active means well fitted inhibition curve with a large enough effect; inconclusive means small, poorly fitted or top-dose-only effect; inactive means flat fitted curve, though single readings scatter. Square brackets hold non-standard residues; d marks the D form. Peptide text beside a SMILES is read from it. Dolaproine = CO[C@@H]([C@@H]1CCCN1)[C@@H](C)C(=O)O; Dil = CC[C@H](C)[C@H](NC)[C@@H](CC(=O)O)OC; NMeV = CN[C@H](C(=O)O)C(C)C

This experiment in a line: Identification of antibody-drug conjugate (ADC) payloads which are substrates of ATP-binding cassette drug efflux transporters: ABCB1-HeLa-KB-8-5-11 cell line. To be noted: KB-8-5-11 (P-gp overexpressing HeLa) viability, CellTiter-Glo, 48 h; series mostly up to 31.4 µM; activity change, negative = less viable: at the top concentration. The text has this: Antibody-drug conjugates (ADCs) feature an antibody recognizing a specific protein joined to a potent toxic payload. Numerous antibody-drug conjugates have received FDA approval; however, clinical resistance arises. Resistance mechanisms include decreased expression or mutation of the antibody target, impaired payload release, or increased expression of ATP-binding cassette (ABC) efflux transporters associated with multidrug resistance. We therefore sought to characterize the interaction of ABC multidrug transporters with ADC payloads. We performed a high-throughput screen with 27 common ADC payloads using cells lines expressing ABC transporters P-glycoprotein (P-gp, encoded by ABCB1) or ABCG2 (encoded by ABCG2). Confirmatory assays were also performed using cells transfected to express P-gp, ABCG2, or MRP1 (encoded by ABCC1). Several commonly used ADC payloads were substrates of P-gp, including calicheamicin gamma1, monomethyl auristatin E, DM1, and DM4. All the pyrrolobenzodiazepines tested - SJG136, SGD-1882, SG2057, and SG3199 - were substrates of P-gp, ABCG2, and MRP1. […] These findings highlight the risk of transporter-mediated resistance with certain ADC payloads and underscore the importance of selecting payloads that evade ABC transporter recognition in future ADC development.
HEK-293 cells were transfected with empty vector (pcDNA) or vector containing the human ABCB1 (MDR-19), ABCG2 (R-5), or ABCC1 gene (MRP1) and were maintained in EMEM with 2 mg/mL G418 added to maintain transporter expression. The HeLa derivative KB-3-1 and the P-gp overexpressing KB-8-5-11 subline were maintained in DMEM; KB-8-5-11 additionally received 100 ng/mL colchicine. H460 parental cells were obtained from the Division of Cancer Treatment and Diagnosis Tumor Repository, National Cancer Institute at Frederick, MD and were cultured in RPMI. The ABCG2 expressing subline H460 MX20 was generated by selecting H460 cells in 20 nM mitoxantrone. Media in all cases was supplemented with 10% FBS and 1% penicillin-streptomycin. We explored 27 common ADC payloads, in two orthogonal, paired cell line sets-a drug selected and transfected set for each transporter--to identify substrates of the ABC transporters P-gp and ABCG2. Compounds were sourced from Levena Biopharma (San Diego, CA), Selleck Chem (Houston, TX), ChemieTek (Indianapolis, IN), or Microsource Discovery Systems (Gaylordsville, CT). Screening was performed as previously described. Briefly, cells were plated at a density of 500 cells/well in 1536 well plates with compounds added using a 1536-head pin tool (Kalypsys, San Diego CA). Cells were incubated with cytotoxic drugs and processed with CellTiter Glo reagent (Promega, Madison, WI) to determine viability after 48 hours. P-gp substrates were identified by comparing compound activity between paired sets of low-expressing (sensitive) and over-expressing (resistant) cell lines.
In general terms: Cellular ATP, detected with luciferase, serves as a proxy for viable cell number.
On to `COc1cccc2c1C(=O)c1c(O)c3c(c(O)c1C2=O)C[C@@](O)(C(=O)CO)C[C@@H]3O[C@H]1C[C@H]2[C@H](O[C@@H]3[C@@H](OC)OCCN32)[C@H](C)O1`, for which the Potency was 0.2 nM (active).
On the same count and under the same terms, the same measure for `CC[C@H](C)[C@@H]([C@H](N)CC(=O)N1CCC[C@H]1[C@H](OC)[C@@H](C)C(=O)N[C@@H](Cc1ccccc1)c1nccs1)N(C)C(=O)[C@@H](NC(=O)[C@H](C(C)C)N(C)C)C(C)C`: 6.7 nM (active).
As for `CCc1c2c(nc3ccc(O)cc13)-c1cc3c(c(=O)n1C2)COC(=O)[C@]3(O)CC`, the Potency was 1330 nM (active).
`CCN[C@H]1CO[C@@H](O[C@H]2[C@H](O[C@H]3C#C/C=C\C#C[C@]4(O)CC(=O)C(NC(=O)OC)=C3/C4=C\CSSSC)O[C@H](C)[C@@H](NO[C@H]3C[C@H](O)[C@H](SC(=O)c4c(C)c(I)c(O[C@@H]5O[C@@H](C)[C@H](O)[C@@H](OC)[C@H]5O)c(OC)c4OC)[C@@H](C)O3)[C@@H]2O)C[C@@H]1OC`: the Potency was 420 nM (active).
Regarding `COc1ccc(C2=CN3C(=O)c4cc(OC)c(OCCCOc5cc6c(cc5OC)C(=O)N5C=C(c7ccc(N)cc7)C[C@@H]5C=N6)cc4N=C[C@H]3C2)cc1`, the “activity change, negative = less viable” value was 0.446%.
With `CN(C)CCOc1ccc2[nH]c(C(=O)N3C[C@@H](CCl)c4c3cc(O)c3ccccc43)cc2c1`, the Potency is 0.7 nM (active).
With `CC[C@]1(O)CC2CN(CCc3c([nH]c4ccccc34)[C@@](C(=O)OC)(c3cc4c(cc3OC)N(C)[C@H]3[C@@](O)(C(=O)OC)[C@H](OC(C)=O)[C@]5(CC)C=CCN6CC[C@]43[C@@H]65)C2)C1` (stereo partly drawn), the Potency is 298 nM (active).
As to `CC(C)(C)OC(=O)Nc1ccc2[nH]c(C(=O)N3C[C@@H](CCl)c4c3cc(O)c3ccccc43)cc2c1`, the Potency is 9.4 nM (active).
For the molecule `COc1cc2cc(c1Cl)N(C)C(=O)C[C@H](O)[C@]1(C)O[C@H]1[C@H](C)C1C[C@@](O)(NC(=O)O1)[C@H](OC)/C=C/C=C(\C)C2`, the Potency was 13300 nM (active).
On to `COc1cccc2c1C(=O)c1c(O)c3c(c(O)c1C2=O)C[C@@](O)(C(=O)CO)C[C@@H]3O[C@H]1C[C@H](N)[C@H](O)[C@H](C)O1`, for which the Potency was 16700 nM (active).
Turning to `COC(=O)c1cc2c3c(cc(O)c2[nH]1)N(C(=O)c1cc2cc(OC)c(OC)c(OC)c2[nH]1)CC3CCl` (stereo not drawn), the Potency is 0.6 nM (active).
Consider `CC[C@H](C)[C@@H]([C@H](N)CC(=O)N1CCC[C@H]1[C@H](OC)[C@@H](C)C(=O)N[C@@H](Cc1ccccc1)c1nccs1)N(C)C(=O)[C@@H](NC(=O)[C@@H](NC)C(C)C)C(C)C`, for which the Potency is 1.9 nM (active).
On the same count and under the same terms, to `CC[C@H](C)[C@@H]([C@@H](CC(=O)N1CCC[C@H]1[C@H](OC)[C@@H](C)C(=O)N[C@@H](Cc1ccccc1)C(=O)O)OC)N(C)C(=O)[C@@H](NC(=O)[C@@H](NC)C(C)C)C(C)C` (H-[NMeV]V[Dil][Dolaproine]F-OH) belongs 265 nM (active).
